The results in this text go back to PubChem BioAssay (NCATS).

Inconclusive results are not listed. The source made the active and inactive calls. Unless noted, the call rests on the fitted dose curve; in most records, active means well fitted curve in the direction sought with a large enough effect; inconclusive means small, poorly fitted or top-dose-only effect, or another doubt; inactive means no such curve, though single readings can be large; an effect the other way counts as inactive or inconclusive.

Assay [1] has as its target M-phase phosphoprotein 8 (Homo sapiens) (UniProt Q99549). The assay is described as follows: qHTS Validation Assay for Inhibitors for MPP8 Chromodomain Interactions with Methylated Histone Tails (AID 488949).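 Further: AlphaScreen signal from MPP8 chromodomain bound to biotinylated H3K9me3 peptide; top concentration of the series differs between compounds; on the % scale 0 is the no-effect control and ±100 the full control effect; nearly all actives have a fitted effect of over 55% in size.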 The procedure, abridged: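 AlphaScreen proximity signal from streptavidin donor and Ni-chelate acceptor beads (10 ug/mL each) reported binding of MPP8 to trimethyl-K9 H3(1-18) peptide, both at 50 nM. The complex formed 30 min before a 30 min compound exposure at room temperature, in PBS pH 7.4.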
(In general: qHTS replaces the single test concentration by a dilution series.)

Assay [2] has as its target Chromobox protein homolog 1 (Homo sapiens) (UniProt P83916). The assay is described as follows: qHTS Validation Assay for Inhibitors of HP1-beta Chromodomain Interactions with Methylated Histone Tails (AID 488953).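 Further: loss of AlphaScreen luminescence from HP1-beta binding biotinylated H3K9me3 peptide; series mostly up to about 110 µM; on the % scale 0 is the no-effect control and ±100 the full control effect; nearly all actives have a fitted effect of over 50% in size.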 The procedure, abridged: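 AlphaScreen proximity readout: streptavidin donor and Ni-chelate acceptor beads, 10 ug/mL final, 30 min dark, RT. Complex of 50 nM HP1-beta and 50 nM b-H3(1-18)K9me3 formed 30 min, then compound-treated 30 min; PBS pH 7.4/0.01% Tween-20.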

The target of assay [3] is Methanococcus maripaludis chaperonin (MmCpn) (UniProt Q6LX38). In words: High-Throughput Screening for Modulators of Cytosolic Chaperonin Activity: MmCpn Primary Screen (AID 488978).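 Further: 50 nM MmCpn enzyme hydrolysing 30 µM ATP at 37 °C; 0% is about no effect.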 In outline:
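ATPase activity of 50 nM MmCpn was assayed with 30 uM ATP, 10 minutes at 37C, after a 5 min compound preincubation at room temperature. ADP production was read as HTRF emission at 590 and 665 nm.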

For assay [4], the target named is Transient receptor potential cation channel subfamily V member 1 (Homo sapiens) (UniProt Q8NER1). In words: HTS Assay for Compounds that Act as Enhancers of the Vanilloid Receptor 1 (AID 488979). Further: 0% is about no effect. The procedure, abridged: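 Calcium influx kinetics via Fluo-8 (480/520 nm) in TRPV1-expressing cells, 2000/well cultured overnight at 35.5C. Compound-alone read 3 min (agonist phase), followed by EC20 capsaicin challenge for 2 min (enhancer phase).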

Assay [5] addresses Thyrotropin receptor (Homo sapiens) (UniProt P16473). The assay is described as follows: qHTS Assay for Antagonists of the Thyroid Stimulating Hormone Receptor (AID 488980). Further: series mostly up to about 58 µM; 0% is about no effect. The procedure, abridged:
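Inhibition of cAMP raised by EC80 TSH (4 nM final) was read by HTRF, with lysate cAMP competing against cAMP-d2 for cryptate antibody after 30 min at room temperature. The cells were transfected HEK293 held in phosphodiesterase inhibitor RO 20-1724 at 70 uM.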

Assay [6] deals with D(1A) dopamine receptor (Homo sapiens) (UniProt P21728). The assay is described as follows: HTS Assay for Allosteric Agonists of the Human D1 Dopamine Receptor: Primary Screen for Agonists (AID 488981). Further: 0% is about no effect. In outline:
(§1)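 Calcium flux in an inducible, force-coupled HEK293 Trex D1 line (overnight at 30 C): agonist mode is the 180 s kinetic read after compound; potentiator mode is the following 180 s read after dopamine at EC20.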

Assay [7] has the same target. In words: HTS Assay for Allosteric Agonists of the Human D1 Dopamine Receptor: Primary Screen for Potentiators (AID 488982). Further: 0% is about no effect. The procedure, abridged:
as §1

Assay [8] has the same target. The assay is described as follows: HTS Assay for Allosteric Agonists of the Human D1 Dopamine Receptor: Primary Screen for Antagonists (AID 488983).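 Further: calcium flux response to an EC80 dopamine challenge measured with no-wash dye; on the % scale 0 is the no-effect control and ±100 the full control effect; nearly all actives have a fitted effect of over 65% in size.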 In outline:
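Calcium flux readout, no-wash dye, inducible HEK293 T-REx D1 line (force-coupled). Compound added after 10 s baseline, 180 s kinetic read; then dopamine at EC80, further 180 s read.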

In assay [9] the target is ATP-dependent 6-phosphofructokinase (Trypanosoma brucei brucei) (UniProt O15648). The assay is described as follows: qHTS Assay to Find Inhibitors of T. brucei phosphofructokinase: hit validation (AID 492961).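 Further: luminescence reports ADP formed as PFK phosphorylates fructose-6-phosphate with ATP; series mostly up to about 51 µM; on the % scale 0 is the no-effect control and ±100 the full control effect.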 The procedure, abridged: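 In this biochemical qHTS validation, titrated compounds were tested against 1.25 nM PFK with 0.1 mM ATP and 0.5 mM F6P. Percent activity came from controls lacking or containing enzyme.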

Assay [10] is described as follows: Validation screen for small molecules that induce genotoxicity in human embryonic kidney (HEK293T) cells expressing luciferase-tagged ELG1 (AID 493106). Further: 0% is about no effect. The procedure, abridged: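 qHTS format; 2,000 HEK293T ELG1-luc cells/well; 23 nL compound via pin tool; 16 hr, 37 °C/5% CO2; ONE-Glo, 30 min RT; luminescence read.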
The target of assay [11] is ATPase family AAA domain-containing protein 5 (Homo sapiens) (UniProt Q96QE3). The assay is described as follows: Validation screen for small molecules that inhibit ELG1-dependent DNA repair in human embryonic kidney (HEK293T) cells expressing luciferase-tagged ELG1 (AID 493107).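 Further: cells co-treated with the DNA-damaging agent 5-fluorouridine alongside compound; series mostly up to about 46 µM; on the % scale 0 is the no-effect control and ±100 the full control effect; inhibitors lower the ELG1-luciferase luminescence signal; nearly all actives have a fitted effect of over 70% in size.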 In outline:
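ELG1-luciferase HEK293T reporter; 5-fluorouridine + compound/DMSO, 16 hr, 37 °C, 5% CO2; ONE-Glo 30 min RT; luminescence read, qHTS format.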

Assay [12] has as its target Thyrotropin-releasing hormone receptor (Homo sapiens) (UniProt P34981). In words: qHTS for Small Molecule Agonists and Allosteric Enhancers of Human TRH Receptor: Validation Screen for Agonists (AID 493127;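 active means calcium activation more than 3 SD above the typical response in the agonist read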;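 further: intracellular calcium rise by fluo-8 fluorescence before TRH EC20 addition; 0% is about no effect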). The settings on record: TRH receptor agonist cell assay; at 2 µM; stronger effect = higher value. The procedure, abridged:
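Read-out: intracellular calcium release measured kinetically by FDSS (fluo-8, ex 480/em 530 nm), 1 reading/s after a 10-cycle baseline. TRHR cells, 2000/well, cultured 18 h at 33.5C, dye-loaded at room temp. Compound-evoked positive calcium signal flags agonists.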

Assay [13] in a line: Nrf2 qHTS screen for inhibitors: Validation (AID 493153; active means well fitted inhibition curve with a large enough effect in the main read-out, with a control signal flat, not every such curve was filed as active). As to conditions: Potency: luciferase luminescence; viability change: measured here: cytotoxicity max response. In outline:
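Concentration-response test in A549 ARE_Fluc reporter cells (5% FBS OPTI-MEM), compound exposure 18-24 h at 37°C, 5% CO2. Cell viability measured first by CellTiter-Fluor fluorescence; ARE-driven luciferase luminescence then measured as Nrf2 activity.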

A short description of assay [14]: qHTS for Inhibitors of Cell Surface uPA Generation: Validation Assay (AID 493164).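 Further: RAW 264.7 macrophage cells exposed to compound for 18 h; 0% is about no effect.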 The procedure, abridged:
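Compounds are titrated over seven points (2.45 nM–38.3 uM final) onto pre-plated RAW 264.7 cells and incubated for 18 h. Retained intracellular ATP, measured with ATP-Lite, indicates blocked lethal factor entry.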

Assay [15] addresses Galactokinase (Homo sapiens) (UniProt P51570). In words: qHTS Validation Assay for Inhibitors of Human Galactokinase (GALK) (AID 493189). Further: 0% is about no effect. The procedure, abridged:
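Inhibition was measured as remaining ATP, detected by luciferase luminescence after a 1 h room-temperature reaction. Final conditions: 5 nM GALK, 100 uM galactose, 35 uM ATP, pH 8.0 HEPES buffer.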

Assay [16] is described as follows: Validation screen for small molecules that induce DNA re-replication in SW480 colon adenocarcinoma cells (AID 504364). Further: 0% is about no effect. The procedure, abridged: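 Read-out: total Hoechst intensity of nuclei by fluorescence scanning imager; hits raise the fraction of nuclei with elevated DNA content. Cells received compound for 48 hr at 37 C before a 40 min stain.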
The target of assay [17] is Peptidyl-prolyl cis-trans isomerase NIMA-interacting 1 (Homo sapiens) (UniProt Q13526). The assay is described as follows: qHTS Validation Assay to Find Inhibitors of Pin1 (AID 504536; active means well fitted inhibition curve with a large enough effect in the polarisation, with a control signal flat, not every such curve was filed as active; the % refers to the polarisation;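 further: 0% = full Pin1 enzyme wells and -100% = no-enzyme wells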). In outline: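 Fluorescence polarization competition: compounds (titration) displace HiFluor-488-labeled Pin1-1b peptide from Pin1 (0.3 uM final) in pH 7.5 HEPES buffer with DTT, 10 min at room temperature; %Activity normalized to no-enzyme wells, curves fitted.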

The target in assay [18] is Phosphoglycerate kinase, glycosomal (Trypanosoma brucei brucei) (UniProt P07378). The assay is described as follows: qHTS Validation Assay to Find Inhibitors of Phosphoglycerate Kinase (AID 504547).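 Further: control wells lack PGK and mark full inhibition.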 The procedure, abridged: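 Luminescence end-point (Kinase-Glo Plus, 10 min) after a 60 min room-temperature coupled reaction. GAPDH at 100nM final supplies 1,3-BPG to PGK. Buffer: 100mM TEA pH 7.6, 5mM MgCl2, 0.01% Tween-20. Wells lacking PGK served as controls.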

Assay [19] has as its target phosphoglycerate mutase (Leishmania major) (UniProt Q4Q090). The assay is described as follows: qHTS Validation Assay to Find Inhibitors of Phosphoglycerate Mutase (AID 504548). Further: series mostly up to about 58 µM; on the % scale 0 is the no-effect control and ±100 the full control effect. The procedure, abridged:
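Lm PGAM 1.25nM final; 100 mM TEA pH 7.6, 5 mM MgCl2, 0.01% Tween-20; 45 min RT; Kinase-GloPlus, 10 min; end-point luminescence. Enzyme-free wells as negative controls.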

Assay [20] concerns the target Ubiquitin carboxyl-terminal hydrolase 1 (Homo sapiens) (UniProt O94782). In words: Inhibitors of USP1/UAF1: Pilot qHTS (AID 504865).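 Further: rhodamine fluorescence freed from ubiquitin-rhodamine substrate followed over time; top concentration of the series differs between compounds; on the % scale 0 is the no-effect control and ±100 the full control effect; nearly all actives have a fitted effect of over 35% in size.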 In outline:
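Deubiquitinase activity followed as kinetic rhodamine fluorescence release from 150 nM Ub-Rho. 1 nM USP1/UAF1 with compound, after 15 min room-temperature preincubation, in HEPES pH 7.8 buffer containing TCEP, EDTA, BSA and Tween-20.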

Sequence of Galactokinase (Homo sapiens) (P51570 whole entry, looked up): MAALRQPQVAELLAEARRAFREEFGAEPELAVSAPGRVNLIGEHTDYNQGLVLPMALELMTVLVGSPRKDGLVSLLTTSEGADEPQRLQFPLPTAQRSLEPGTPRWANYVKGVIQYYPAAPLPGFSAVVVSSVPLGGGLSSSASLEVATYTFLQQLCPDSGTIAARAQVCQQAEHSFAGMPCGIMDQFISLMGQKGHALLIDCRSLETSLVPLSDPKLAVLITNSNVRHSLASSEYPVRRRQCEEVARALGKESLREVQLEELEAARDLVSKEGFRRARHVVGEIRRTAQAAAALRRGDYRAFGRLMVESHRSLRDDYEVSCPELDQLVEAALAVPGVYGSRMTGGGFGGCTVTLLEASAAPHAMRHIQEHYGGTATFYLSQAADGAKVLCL
Sequence of Peptidyl-prolyl cis-trans isomerase NIMA-interacting 1 (Homo sapiens) (Q13526 whole entry, looked up): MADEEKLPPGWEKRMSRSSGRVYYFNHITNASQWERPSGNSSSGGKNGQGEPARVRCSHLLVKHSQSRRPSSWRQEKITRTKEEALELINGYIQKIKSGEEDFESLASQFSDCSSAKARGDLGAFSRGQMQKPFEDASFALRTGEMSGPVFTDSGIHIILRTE
Sequence of Thyrotropin receptor (Homo sapiens) (P16473 whole entry, looked up): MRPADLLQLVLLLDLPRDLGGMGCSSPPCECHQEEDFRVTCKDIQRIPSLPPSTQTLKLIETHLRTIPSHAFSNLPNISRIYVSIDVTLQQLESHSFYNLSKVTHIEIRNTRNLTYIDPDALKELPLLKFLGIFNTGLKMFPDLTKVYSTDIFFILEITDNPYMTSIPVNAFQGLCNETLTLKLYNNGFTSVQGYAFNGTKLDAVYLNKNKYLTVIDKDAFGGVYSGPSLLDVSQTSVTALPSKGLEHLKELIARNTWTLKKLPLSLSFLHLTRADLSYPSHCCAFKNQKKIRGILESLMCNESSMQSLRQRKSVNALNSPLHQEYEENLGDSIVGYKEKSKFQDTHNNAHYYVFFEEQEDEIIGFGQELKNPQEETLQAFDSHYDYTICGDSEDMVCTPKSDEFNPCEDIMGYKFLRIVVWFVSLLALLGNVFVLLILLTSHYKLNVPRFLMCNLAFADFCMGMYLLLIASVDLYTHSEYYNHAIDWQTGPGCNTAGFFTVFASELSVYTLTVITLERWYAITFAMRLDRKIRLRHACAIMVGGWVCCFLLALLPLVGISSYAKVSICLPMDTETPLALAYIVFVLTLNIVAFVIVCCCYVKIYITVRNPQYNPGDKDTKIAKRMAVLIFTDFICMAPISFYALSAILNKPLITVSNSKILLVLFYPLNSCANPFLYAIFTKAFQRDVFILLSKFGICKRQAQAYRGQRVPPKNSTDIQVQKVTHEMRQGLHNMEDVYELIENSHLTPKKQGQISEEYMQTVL
Sequence of Methanococcus maripaludis chaperonin (MmCpn) (Q6LX38 1-543): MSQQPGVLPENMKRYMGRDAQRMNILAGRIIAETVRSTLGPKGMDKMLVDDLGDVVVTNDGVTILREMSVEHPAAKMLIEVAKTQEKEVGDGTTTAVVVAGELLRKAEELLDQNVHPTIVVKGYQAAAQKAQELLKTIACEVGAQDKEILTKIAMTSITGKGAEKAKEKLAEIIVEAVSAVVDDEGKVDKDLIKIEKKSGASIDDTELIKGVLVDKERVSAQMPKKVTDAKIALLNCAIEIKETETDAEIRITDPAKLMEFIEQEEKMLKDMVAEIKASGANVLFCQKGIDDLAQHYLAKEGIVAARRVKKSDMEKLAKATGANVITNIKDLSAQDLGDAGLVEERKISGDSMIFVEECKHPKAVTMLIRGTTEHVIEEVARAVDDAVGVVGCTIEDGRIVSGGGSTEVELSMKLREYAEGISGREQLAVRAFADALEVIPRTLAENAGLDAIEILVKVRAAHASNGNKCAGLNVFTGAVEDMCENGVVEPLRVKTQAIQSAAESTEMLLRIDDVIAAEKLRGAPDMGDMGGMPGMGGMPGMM
Sequence of Phosphoglycerate kinase, glycosomal (Trypanosoma brucei brucei) (P07378 whole entry, looked up): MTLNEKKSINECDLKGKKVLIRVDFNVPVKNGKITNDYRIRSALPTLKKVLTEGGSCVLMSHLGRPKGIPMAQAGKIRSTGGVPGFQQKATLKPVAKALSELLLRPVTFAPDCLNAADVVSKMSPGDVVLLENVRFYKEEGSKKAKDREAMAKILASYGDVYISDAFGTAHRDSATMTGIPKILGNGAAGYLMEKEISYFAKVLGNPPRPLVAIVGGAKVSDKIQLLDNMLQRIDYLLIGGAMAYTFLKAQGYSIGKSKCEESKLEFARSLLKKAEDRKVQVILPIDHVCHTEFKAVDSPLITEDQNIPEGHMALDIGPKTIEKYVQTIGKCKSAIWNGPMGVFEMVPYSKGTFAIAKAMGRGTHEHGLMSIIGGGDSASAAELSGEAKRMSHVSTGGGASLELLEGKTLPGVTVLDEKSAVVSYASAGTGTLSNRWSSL
Sequence of D(1A) dopamine receptor (Homo sapiens) (P21728 whole entry, looked up): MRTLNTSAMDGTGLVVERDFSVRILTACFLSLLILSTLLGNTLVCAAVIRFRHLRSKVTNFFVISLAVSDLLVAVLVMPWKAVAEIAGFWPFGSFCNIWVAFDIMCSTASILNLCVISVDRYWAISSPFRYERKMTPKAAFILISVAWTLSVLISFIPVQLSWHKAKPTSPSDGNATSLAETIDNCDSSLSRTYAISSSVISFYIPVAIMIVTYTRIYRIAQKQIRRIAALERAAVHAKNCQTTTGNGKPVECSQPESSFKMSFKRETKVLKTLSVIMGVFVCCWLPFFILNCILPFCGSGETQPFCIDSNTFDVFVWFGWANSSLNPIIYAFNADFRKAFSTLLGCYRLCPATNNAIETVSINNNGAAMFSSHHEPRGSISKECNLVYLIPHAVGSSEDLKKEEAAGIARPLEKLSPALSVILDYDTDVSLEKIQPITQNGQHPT
Sequence of Chromobox protein homolog 1 (Homo sapiens) (P83916 whole entry, looked up): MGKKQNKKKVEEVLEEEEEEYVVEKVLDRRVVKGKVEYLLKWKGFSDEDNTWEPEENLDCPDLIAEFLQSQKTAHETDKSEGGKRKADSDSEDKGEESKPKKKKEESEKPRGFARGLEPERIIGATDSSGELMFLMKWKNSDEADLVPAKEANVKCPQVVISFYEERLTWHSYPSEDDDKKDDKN
Sequence of Ubiquitin carboxyl-terminal hydrolase 1 (Homo sapiens) (O94782 whole entry, looked up): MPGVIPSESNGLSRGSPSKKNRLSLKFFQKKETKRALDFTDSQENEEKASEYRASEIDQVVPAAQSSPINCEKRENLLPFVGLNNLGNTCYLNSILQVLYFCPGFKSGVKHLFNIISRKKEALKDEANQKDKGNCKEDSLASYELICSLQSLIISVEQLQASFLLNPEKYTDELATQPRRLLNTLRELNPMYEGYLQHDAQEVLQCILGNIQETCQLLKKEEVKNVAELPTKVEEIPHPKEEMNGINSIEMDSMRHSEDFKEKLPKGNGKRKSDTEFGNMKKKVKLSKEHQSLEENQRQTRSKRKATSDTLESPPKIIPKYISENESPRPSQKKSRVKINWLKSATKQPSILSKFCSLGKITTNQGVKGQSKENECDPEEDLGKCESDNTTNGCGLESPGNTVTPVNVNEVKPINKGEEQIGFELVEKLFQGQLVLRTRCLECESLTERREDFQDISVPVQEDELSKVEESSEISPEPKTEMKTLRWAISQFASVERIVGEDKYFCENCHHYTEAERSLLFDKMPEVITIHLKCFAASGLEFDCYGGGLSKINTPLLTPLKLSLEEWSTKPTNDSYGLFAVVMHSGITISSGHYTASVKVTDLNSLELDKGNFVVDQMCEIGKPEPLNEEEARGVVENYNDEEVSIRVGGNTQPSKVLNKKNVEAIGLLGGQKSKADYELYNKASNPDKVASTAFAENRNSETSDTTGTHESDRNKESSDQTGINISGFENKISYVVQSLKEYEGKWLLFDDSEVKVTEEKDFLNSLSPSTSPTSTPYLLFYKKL
Sequence of phosphoglycerate mutase (Leishmania major) (Q4Q090 1-553): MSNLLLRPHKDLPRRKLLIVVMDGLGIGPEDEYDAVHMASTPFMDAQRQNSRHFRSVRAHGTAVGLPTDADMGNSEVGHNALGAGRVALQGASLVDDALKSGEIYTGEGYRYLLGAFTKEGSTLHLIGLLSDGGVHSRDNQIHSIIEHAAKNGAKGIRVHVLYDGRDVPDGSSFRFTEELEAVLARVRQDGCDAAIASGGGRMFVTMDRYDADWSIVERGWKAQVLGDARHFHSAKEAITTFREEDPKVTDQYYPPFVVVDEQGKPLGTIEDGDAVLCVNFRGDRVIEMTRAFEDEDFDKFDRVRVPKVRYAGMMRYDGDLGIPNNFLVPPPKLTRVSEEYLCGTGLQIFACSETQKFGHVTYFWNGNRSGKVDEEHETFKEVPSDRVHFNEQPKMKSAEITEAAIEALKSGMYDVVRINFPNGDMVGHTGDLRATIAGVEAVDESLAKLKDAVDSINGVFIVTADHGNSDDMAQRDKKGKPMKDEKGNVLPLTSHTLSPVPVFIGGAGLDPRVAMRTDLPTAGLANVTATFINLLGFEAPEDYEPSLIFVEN
Sequence of Thyrotropin-releasing hormone receptor (Homo sapiens) (P34981 whole entry, looked up): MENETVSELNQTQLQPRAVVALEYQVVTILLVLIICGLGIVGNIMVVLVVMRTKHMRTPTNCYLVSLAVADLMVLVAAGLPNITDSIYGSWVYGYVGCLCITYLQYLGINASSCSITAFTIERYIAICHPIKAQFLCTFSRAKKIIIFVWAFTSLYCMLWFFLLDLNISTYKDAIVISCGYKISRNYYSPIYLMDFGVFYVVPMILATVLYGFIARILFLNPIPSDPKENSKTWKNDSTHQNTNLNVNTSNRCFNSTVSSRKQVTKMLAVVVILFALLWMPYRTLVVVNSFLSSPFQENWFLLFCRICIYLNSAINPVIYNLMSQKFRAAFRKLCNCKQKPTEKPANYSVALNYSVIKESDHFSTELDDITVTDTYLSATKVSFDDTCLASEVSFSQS

Consider `Cc1[nH]c(=O)c(C#N)cc1-c1ccncc1`, for which the Potency result in assay [1], in [2], in [6], in assay [7], in assay [8] and in [10] was “inactive” in each case. For the same compound, the Potency entry in assay [11], in [13] and in [20] was “inactive” in each case. Further, the compound was called inactive in [3], in assay [4], in [5], in assay [9], in [14] and in assay [15]. Also, the compound was classed as inactive in assay [16], in assay [17], in assay [18] and in assay [19]. For the same compound, the activation in assay [12] is 0.562% (inactive). The viability change in assay [13] is -4.04%.
With `NC(N)=NC(=O)c1nc(Cl)c(N)nc1N`, the Potency entry in assay [1], in assay [2], in [6], in [7], in assay [8] and in [10] was “inactive” in each case. The Potency entry in assay [11], in [13] and in assay [20] was “inactive” each time. Besides, the outcome in assay [3], in assay [4], in assay [5], in assay [14], in assay [15] and in assay [16] was inactive. The compound was called inactive in assay [17], in assay [18] and in [19]. Moreover, in assay [12], the activation was 0.812% (inactive). Further, the viability change in [13] is -5.66%.
As to `CC(C)C[C@H](NC(=O)[C@@H](O)[C@H](N)Cc1ccccc1)C(=O)O`, the Potency result in [1], in [2], in assay [6], in assay [7], in assay [8] and in assay [10] was “inactive” each time. Also, the Potency result in assay [11] and in assay [20] was “inactive” in each case. The outcome in assay [3], in [4], in assay [5], in assay [9], in assay [15] and in [16] was inactive. For the same compound, the compound was called inactive in assay [17] and in assay [18]. Also, the activation in assay [12] is 0.938% (inactive).
For the compound `NS(=O)(=O)c1cc2c(cc1Cl)NC=NS2(=O)=O`, the Potency result in [1], in assay [2], in assay [6], in assay [7], in assay [8] and in [10] was “inactive” in each case. For the same compound, the Potency result in assay [11], in assay [13] and in assay [20] was “inactive” in each case. The compound was classed as inactive in assay [3], in assay [4], in [5], in [14], in [15] and in assay [16]. For the same compound, the result in assay [17] and in assay [18] was inactive. In addition, the activation in assay [12] is 1.12% (inactive). Besides, in assay [13], the viability change is -3.76%.
`CCN(CC)CCCC(C)Nc1ccnc2cc(Cl)ccc12` (stereo not drawn): the Potency result in assay [1], in assay [2], in assay [6], in assay [7], in assay [8] and in assay [10] was “inactive” each time. Also, the Potency entry in assay [11], in assay [13] and in assay [20] was “inactive” each time. For the same compound, the compound was called inactive in assay [3], in assay [4], in [14], in [16], in [17] and in assay [18]. For the same compound, the result in assay [19] was inactive. Also, the activation in [12] is 0.875% (inactive). In addition, in assay [13], the viability change was -17.9%.
For `CNC[C@H](O)c1cccc(O)c1`, the Potency result in assay [1], in assay [2], in assay [6], in [7], in assay [10] and in assay [11] was “inactive” each time. The Potency entry in assay [13] and in assay [20] was “inactive” throughout. Besides, the compound was called inactive in assay [3], in assay [4], in assay [5], in assay [9], in [14] and in assay [15]. Also, the call in [16], in assay [17] and in assay [18] was inactive. Besides, the viability change in assay [13] was -8.68%.
